For some of these results: Entries with a potency or affinity are not part of this list.
Key:
Set-up in all cases: scale not given: direction of the effect not stated beside the values
[1] = target: Protein translocase subunit SecA (Escherichia coli (strain K12)) (UniProt P10408); experiment: Assay to Identify E. coli SecA ATPase Inhibitors; type: functional; conditions: 30 µM
[2] = target: T1, Ubiquitin-activating enzyme e1, putative (Leishmania donovani (strain BPK282A1)) (UniProt E9BSI1); experiment: Leishmania donovani Ubiquitin Activating Enzyme (LdE1); type: functional; conditions: 30 µM
T1 sequence (whole entry): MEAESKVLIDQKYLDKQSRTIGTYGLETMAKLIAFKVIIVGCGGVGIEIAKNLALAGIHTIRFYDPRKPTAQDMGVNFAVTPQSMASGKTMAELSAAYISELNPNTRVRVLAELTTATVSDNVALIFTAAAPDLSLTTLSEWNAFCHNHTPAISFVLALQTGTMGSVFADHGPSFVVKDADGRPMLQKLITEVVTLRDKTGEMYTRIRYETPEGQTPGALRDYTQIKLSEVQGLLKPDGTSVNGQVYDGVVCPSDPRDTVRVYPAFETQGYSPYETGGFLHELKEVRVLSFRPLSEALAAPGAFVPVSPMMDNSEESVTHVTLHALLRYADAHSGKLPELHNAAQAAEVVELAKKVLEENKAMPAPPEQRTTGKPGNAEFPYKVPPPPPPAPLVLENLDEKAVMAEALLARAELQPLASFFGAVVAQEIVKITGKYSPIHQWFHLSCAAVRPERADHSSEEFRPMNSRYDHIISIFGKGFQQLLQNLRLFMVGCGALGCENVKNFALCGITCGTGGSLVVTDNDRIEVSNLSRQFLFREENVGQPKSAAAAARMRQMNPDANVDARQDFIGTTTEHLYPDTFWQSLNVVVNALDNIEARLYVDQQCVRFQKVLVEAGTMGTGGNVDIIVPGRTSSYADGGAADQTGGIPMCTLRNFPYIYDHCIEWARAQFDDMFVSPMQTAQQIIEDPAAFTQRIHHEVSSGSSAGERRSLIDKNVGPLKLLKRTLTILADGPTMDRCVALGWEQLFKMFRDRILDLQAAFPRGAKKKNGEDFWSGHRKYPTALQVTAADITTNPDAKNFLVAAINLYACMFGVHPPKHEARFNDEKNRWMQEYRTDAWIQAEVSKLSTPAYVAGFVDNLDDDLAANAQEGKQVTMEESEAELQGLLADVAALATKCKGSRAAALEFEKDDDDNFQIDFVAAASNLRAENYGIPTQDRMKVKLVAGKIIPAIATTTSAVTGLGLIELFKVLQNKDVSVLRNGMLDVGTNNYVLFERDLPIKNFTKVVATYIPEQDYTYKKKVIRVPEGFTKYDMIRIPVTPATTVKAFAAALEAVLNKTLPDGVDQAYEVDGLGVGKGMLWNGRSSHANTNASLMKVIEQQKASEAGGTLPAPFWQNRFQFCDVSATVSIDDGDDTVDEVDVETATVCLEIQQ

[3] = target: AMP-activated protein kinase, AMPK (Homo sapiens) (UniProt P54646+O43741+P54619+Q9UGJ0+Q9Y478+Q13131+Q9UGI9); experiment: AMP-dependent Kinase enzyme assay. An in vitro enzyme assay that detects ADP turnover that is directly proportional to AMPK activity. This uses naive AMPK that is activated during the assay with MK-8722; type: functional; conditions: 30 µM
[4] = target: Sialic acid-binding Ig-like lectin 9 (Homo sapiens) (UniProt Q9Y336); experiment: Hs-Siglec9 ALPHAscreen SOP 20170721; conditions: 10 µM
Sequence of Sialic acid-binding Ig-like lectin 9 (Homo sapiens) (Q9Y336 whole entry): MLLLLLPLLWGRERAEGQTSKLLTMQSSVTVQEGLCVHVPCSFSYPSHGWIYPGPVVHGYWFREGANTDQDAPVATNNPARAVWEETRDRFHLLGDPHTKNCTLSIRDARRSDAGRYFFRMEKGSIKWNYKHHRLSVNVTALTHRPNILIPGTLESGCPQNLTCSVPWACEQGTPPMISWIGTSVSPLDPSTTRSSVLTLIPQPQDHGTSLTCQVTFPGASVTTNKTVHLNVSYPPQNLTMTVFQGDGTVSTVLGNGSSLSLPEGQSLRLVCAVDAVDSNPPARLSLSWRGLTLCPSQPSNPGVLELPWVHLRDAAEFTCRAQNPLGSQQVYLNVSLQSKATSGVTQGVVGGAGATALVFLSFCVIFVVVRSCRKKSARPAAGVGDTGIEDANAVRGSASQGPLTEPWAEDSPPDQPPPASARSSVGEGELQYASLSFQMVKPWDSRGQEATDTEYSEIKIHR

Trypanosoma cruzi = experiment: Trypanosoma cruzi phosphomannomutase and mannose-1-phosphate guanylyltransferase assay; type: functional; conditions: 10 µM
[5] = target: T2, Arginase-2, mitochondrial (Homo sapiens) (UniProt P78540); experiment: in vitro enzyme assay to detect the production of urea directly proportional to the activity of Arginase II; type: functional; conditions: 33.3 µM; note: in the data most compounds retested in dose-response had high values
T2 sequence (whole entry): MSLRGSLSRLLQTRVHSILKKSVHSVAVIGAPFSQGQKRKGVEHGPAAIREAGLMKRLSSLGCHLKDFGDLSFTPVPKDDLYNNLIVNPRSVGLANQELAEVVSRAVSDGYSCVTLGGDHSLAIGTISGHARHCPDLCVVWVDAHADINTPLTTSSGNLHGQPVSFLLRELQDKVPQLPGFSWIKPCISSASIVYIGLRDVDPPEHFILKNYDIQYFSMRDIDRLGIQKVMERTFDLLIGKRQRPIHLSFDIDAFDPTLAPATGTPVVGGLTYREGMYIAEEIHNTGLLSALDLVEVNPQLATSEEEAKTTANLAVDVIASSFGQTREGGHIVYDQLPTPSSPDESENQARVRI

[6] = target: T3, Proteasome subunit beta (Trypanosoma cruzi) (UniProt O96673); experiment: Trypanosoma cruzi proteasome chymotrypsin-like activity (TcProtChymo) assay.; note: in the data most compounds retested in dose-response had high values; type: functional; conditions: 9.37 µM
T3 sequence (whole entry): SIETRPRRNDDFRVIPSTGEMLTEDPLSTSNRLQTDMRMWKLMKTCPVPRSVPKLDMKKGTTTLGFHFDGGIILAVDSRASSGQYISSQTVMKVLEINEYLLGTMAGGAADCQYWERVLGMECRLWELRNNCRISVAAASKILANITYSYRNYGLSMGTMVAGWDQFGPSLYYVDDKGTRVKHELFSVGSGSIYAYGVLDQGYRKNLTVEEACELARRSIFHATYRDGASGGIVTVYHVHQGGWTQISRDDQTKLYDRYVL

Homo sapiens = organism: Homo sapiens; experiment: To identify inhibition of the IFN signalling (Jak-Stat) pathway via expression of an eGFP reporter gene under the control of an IFN-stimulated response element (ISRE) containing MxA promoter.; type: functional; conditions: 30 µM
[7] = target: T4, Tyrosyl-tRNA synthetase, putative (Trypanosoma cruzi (strain CL Brener)) (UniProt Q4DSP6); experiment: Trypanosoma cruzi tyrosyl tRNA synthetase (TcYRS) _High Tyrosine SOP; type: functional; conditions: 30 µM; note: in the data most compounds retested in dose-response had high values
T4 sequence (whole entry): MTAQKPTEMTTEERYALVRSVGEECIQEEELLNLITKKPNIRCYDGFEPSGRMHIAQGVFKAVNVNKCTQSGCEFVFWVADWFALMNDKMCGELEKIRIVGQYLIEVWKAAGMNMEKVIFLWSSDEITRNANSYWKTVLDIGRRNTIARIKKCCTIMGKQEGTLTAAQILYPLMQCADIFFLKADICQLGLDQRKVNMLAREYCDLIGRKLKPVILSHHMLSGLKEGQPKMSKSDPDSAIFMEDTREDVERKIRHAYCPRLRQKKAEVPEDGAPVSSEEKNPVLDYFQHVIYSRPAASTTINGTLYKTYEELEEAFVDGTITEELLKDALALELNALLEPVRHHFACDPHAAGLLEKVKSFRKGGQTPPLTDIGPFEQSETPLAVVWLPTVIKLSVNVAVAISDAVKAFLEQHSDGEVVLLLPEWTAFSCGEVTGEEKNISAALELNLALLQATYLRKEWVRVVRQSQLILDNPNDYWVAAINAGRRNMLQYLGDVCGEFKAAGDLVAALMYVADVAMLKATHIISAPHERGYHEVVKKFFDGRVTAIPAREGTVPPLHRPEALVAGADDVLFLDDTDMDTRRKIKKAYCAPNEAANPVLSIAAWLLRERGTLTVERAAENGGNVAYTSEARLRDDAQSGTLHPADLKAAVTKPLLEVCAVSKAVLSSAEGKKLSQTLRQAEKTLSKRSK

[8] = target: T4, Tyrosyl-tRNA synthetase, putative (Trypanosoma cruzi (strain CL Brener)); experiment: Trypanosoma cruzi tyrosyl tRNA synthetase (TcYRS) SOP; type: functional; conditions: 30 µM
[9] = target: Chromo domain-containing protein 1 (Saccharomyces cerevisiae (strain ATCC 204508 / S288c) (Baker's yeast)) (UniProt P32657); experiment: ScCHD-1 Enzyme Inhibition Assay; type: functional; conditions: 30 µM; note: in the data most compounds retested in dose-response had high values
Sequence of Chromo domain-containing protein 1 (Saccharomyces cerevisiae (strain ATCC 204508 / S288c) (Baker's yeast)) (P32657 whole entry, the tested form may be a part): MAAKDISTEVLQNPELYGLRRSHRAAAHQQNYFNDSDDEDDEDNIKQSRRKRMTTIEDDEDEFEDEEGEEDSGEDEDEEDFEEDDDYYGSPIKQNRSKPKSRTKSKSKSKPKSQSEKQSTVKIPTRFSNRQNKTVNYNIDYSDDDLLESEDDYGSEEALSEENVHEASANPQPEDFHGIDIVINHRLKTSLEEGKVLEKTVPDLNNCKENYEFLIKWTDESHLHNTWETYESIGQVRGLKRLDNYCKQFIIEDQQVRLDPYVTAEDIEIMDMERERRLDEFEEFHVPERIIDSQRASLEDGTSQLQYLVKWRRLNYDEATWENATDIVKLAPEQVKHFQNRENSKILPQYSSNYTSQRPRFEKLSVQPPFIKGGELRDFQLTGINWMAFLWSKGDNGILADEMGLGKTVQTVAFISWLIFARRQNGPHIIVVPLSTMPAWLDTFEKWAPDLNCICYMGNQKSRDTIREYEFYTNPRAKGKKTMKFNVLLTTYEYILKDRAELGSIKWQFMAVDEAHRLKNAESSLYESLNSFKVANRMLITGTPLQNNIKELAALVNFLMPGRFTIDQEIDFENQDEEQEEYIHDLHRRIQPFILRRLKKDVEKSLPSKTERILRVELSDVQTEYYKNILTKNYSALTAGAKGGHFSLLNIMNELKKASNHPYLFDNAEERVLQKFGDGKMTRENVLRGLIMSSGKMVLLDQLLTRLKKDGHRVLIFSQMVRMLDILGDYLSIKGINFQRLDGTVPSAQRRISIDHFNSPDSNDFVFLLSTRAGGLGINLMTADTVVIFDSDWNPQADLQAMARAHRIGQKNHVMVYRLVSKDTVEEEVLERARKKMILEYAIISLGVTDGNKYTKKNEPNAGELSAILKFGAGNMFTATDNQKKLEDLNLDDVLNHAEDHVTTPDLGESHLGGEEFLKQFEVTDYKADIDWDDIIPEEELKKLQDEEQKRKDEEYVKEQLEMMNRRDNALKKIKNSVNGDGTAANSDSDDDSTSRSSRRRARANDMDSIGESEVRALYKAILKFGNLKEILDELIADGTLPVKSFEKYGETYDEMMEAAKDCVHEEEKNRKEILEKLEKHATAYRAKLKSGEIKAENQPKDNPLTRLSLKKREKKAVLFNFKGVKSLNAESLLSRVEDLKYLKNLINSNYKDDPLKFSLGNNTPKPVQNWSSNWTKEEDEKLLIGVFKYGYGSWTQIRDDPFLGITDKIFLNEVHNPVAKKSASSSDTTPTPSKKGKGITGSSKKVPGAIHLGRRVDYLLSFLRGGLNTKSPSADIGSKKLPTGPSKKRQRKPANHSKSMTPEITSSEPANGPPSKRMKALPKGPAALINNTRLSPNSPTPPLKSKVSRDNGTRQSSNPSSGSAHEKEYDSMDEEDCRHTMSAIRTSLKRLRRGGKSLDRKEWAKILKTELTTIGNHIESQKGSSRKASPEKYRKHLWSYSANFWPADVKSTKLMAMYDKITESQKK

Sequence of Protein translocase subunit SecA (Escherichia coli (strain K12)) (P10408 whole entry): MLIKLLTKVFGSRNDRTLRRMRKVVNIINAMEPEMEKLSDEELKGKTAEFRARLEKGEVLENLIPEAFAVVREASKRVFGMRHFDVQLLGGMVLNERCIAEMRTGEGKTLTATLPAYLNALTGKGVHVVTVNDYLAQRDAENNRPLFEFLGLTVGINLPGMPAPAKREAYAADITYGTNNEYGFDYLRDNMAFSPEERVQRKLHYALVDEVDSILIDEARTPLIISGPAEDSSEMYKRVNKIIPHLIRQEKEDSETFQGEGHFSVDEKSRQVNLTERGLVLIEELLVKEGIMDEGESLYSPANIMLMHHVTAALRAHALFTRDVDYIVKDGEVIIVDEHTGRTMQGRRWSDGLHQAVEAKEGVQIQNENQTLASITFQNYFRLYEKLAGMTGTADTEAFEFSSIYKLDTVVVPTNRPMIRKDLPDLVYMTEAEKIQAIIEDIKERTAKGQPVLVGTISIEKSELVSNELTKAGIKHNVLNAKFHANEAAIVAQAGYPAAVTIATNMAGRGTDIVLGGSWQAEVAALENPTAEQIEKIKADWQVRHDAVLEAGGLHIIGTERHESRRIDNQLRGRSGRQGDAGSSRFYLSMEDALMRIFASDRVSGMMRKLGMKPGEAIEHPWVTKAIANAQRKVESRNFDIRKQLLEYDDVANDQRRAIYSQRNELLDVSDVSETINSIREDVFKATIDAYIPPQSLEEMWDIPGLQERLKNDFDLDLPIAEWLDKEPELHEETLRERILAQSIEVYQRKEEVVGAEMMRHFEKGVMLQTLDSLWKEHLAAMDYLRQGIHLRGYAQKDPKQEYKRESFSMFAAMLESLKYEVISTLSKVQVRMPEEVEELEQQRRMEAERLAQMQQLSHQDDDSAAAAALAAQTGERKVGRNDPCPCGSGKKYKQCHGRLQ

Row | Structure (SMILES) | Percent Effect [1] [%] | Percent Effect [2] [%] | Percent Effect [3] [%] | Percent Effect [4] [%] | Percent Effect (Trypanosoma cruzi) [%] | Percent Effect [5] [%] | Percent Effect [6] [%] | Percent Effect (Homo sapiens) [%] | Percent Effect [7] [%] | Percent Effect [8] [%] | Percent Effect [9] [%]
1 | Cc1cnn(CCC(=O)N2CCN(c3nc(C)cs3)CC2)c1 | -5.41 | 17.7 | -10.1 | 9.63 | 5.76 | -2.66 | 11.6 | 1.73 | 4.43 | 24.1 | -8.6
2 | Cc1ccc(N2CC[C@H]3C[C@@H](C(=O)N4CCOCC4)O[C@H]3C2)nn1 | -2.71 | 13.5 | -1.79 | -1.51 | -0.293 | -0.319 | 11.6 | -4.87 | 10.8 | 15.4 | -1.79
3 | CN(CCCc1cnn(C)c1)C(=O)C1CCOC1 (stereo not drawn) | -4.14 | 2.74 | 3.21 | 1.94 | -6.46 | -1.36 | 13.1 | 10.7 | 3.23 | 2.5 | -1.18
4 | Cn1cnc2c1C(COCC1CC1)CN(Cc1ccc3c(c1)OCO3)C2 (stereo not drawn) | -5.21 | -2.7 | 15 | -2.11 | -0.977 | -3.75 | 0.0845 | 12.3 | 2.97 | -1.22 | -2.11
5 | c1cnc(NCc2ncn3c2CN(Cc2cccnc2)CCC3)nc1 | -0.478 | 2.7 | 0.693 | -4.85 | -2.15 | 1.25 | 8.03 | 2.98 | 8.91 | 8.54 | -0.718
6 | CCCC(C)C(=O)NCc1cn2cc(Br)ccc2n1 (stereo not drawn) | -3.66 | -44.7 | 5.33 | 4.19 | -0.876 | -2.37 | 9.68 | 4.86 | 9.57 | 15.6 | -2.1
7 | CC(=O)c1cccc(NC(=O)COc2c(C)n(C)ccc2=O)c1 | -3.77 | 9.33 | 5.33 | 5.82 | -2.95 | -12.5 | 16.1 | 7.79 | 7.41 | 20.5 | -2.85
8 | CN(C(=O)c1ccccn1)c1nc2c(s1)CCc1c-2cnn1C | -3.06 | 52.7 | 11 | -2.4 | 4.94 | -4.41 | 11.5 | 16.9 | -4.3 | 1.3 | -15.7

From ChEMBL document CHEMBL3988442, “University of Dundee, Small-Polar-MMV Screening Library” (2021)
